Calls of active or inactive are those of the source. Calls follow the shape of the full dose curve.
% is scaled to controls: 0 for no effect and ±100 for the full control effect.

A short description of this experiment: qHTS assay to identify small molecule agonists of the estrogen related receptor (ERR) signaling pathway from Tox21 library (AID 1224849). Also: nearly all actives have a fitted effect of over 15% in size. The conditions noted are these: ERR reporter cell line, ONE-Glo luciferase, 18 h; at 92.4 µM (top of the series) unless noted. The source says: National Center for Advancing Translational Sciences [NCATS]
NIH Chemical Genomics Center [NCGC]
U.S. Environmental Protection Agency [EPA]
National Institutes of Environmental Health Sciences [NIEHS]
National Toxicology Program [NTP]
Estrogen related receptors (ERRs), the first orphan nuclear receptors discovered, play an important role in the control of cellular energy metabolism. ERRs are required for high-energy production in response to the environmental challenges. ERR-alpha was also identified as an adverse marker for breast cancer progression; ERR-alpha-positive tumors have a poor prognosis. To screen and to identify environmental compounds that perturb the ERR signaling pathways could provide valuable information for potential therapeutic or preventive measures in the treatment of metabolic disease. For identifying ERR agonists, ERR cell line (provided by NTP) has been used to screen Tox21 10K library.
The ERR cells were dispensed at 2,000 cells/5 ul/well in 1536-well white plates using a Multidrop dispenser. After the assay plates were incubated at a 37 C/5% CO2 incubator for 6 hours, 23 nL of compounds dissolved in DMSO, positive and negative controls or DMSO only was transferred to the assay plate by a pin tool. The plates were incubated at 37 C for 18 hours. 4 ul/well of One-Glo reagent was added into the assay plates using a Flying Reagent Dispenser. After 30-minute incubation at room temperature, the luminescence intensity in the plates was measured using a ViewLux plate reader.
A general note: Quantitative high-throughput screening tests each substance at several concentrations.
Consider `CC(=O)c1ccc2ccc3ccccc3c2c1`, for which the activity change, positive = activation was 8.72% (inactive).
Turning to `CC(=O)SC[C@@H](C)C(=O)N1CCC[C@H]1C(=O)N[C@@H](Cc1ccccc1)C(=O)O`, the activity change, positive = activation was 7.31% [at 42.5 µM] (inactive).
As to `Cc1ccc(O)c([N+](=O)[O-])c1`, the activity change, positive = activation was -16.2% (inactive).
Regarding `COc1ccc2cc(CCC(C)=O)ccc2c1`, the activity change, positive = activation was 114% [at 42.5 µM] (active).
For the compound `CCO[Si](CC(C)C)(OCC)OCC`, the activity change, positive = activation was -27.2% (inactive).
With `Cc1ccc(O)c(C(=O)c2ccccc2)c1`, the activity change, positive = activation was -3.28% (inactive).
For `CN(C)c1cc(NC(=O)CNC(C)(C)C)c(O)c2c1C[C@H]1C[C@H]3[C@H](N(C)C)C(=O)C(C(N)=O)=C(O)[C@@]3(O)C(=O)C1=C2O` the value was 1.19% [at 42.5 µM] (inactive).
For `CNC(=O)c1c(I)c(NC(C)=O)c(I)c(C(=O)O)c1I`, the activity change, positive = activation was 2.26% [at 42.5 µM] (inactive).
Turning to `COc1ccc(Cl)cc1C`, the activity change, positive = activation was 7.2% (inactive).
Consider `O=C1Nc2ccccc2C1=O`, for which the activity change, positive = activation is -1.92% (inactive).
In the case of `O=C1CCCc2c(O)cccc21`, the activity change, positive = activation is 0.0223% [at 42.5 µM] (inactive).
For the compound `CCCCCCCCCCCC(C)=O`, the activity change, positive = activation was -0.269% (inactive).
For `CC(C)OC(=O)C(C(=O)OC(C)C)=C1SC=CS1` the value was -19.5% [at 42.5 µM] (inactive).
As to `CCCCN1C(=O)c2ccccc2C1=O`, the activity change, positive = activation is 6.09% (inactive).
Turning to `CC(CN1CC(=O)NC(=O)C1)N1CC(=O)NC(=O)C1` (stereo not given), the activity change, positive = activation is -5.55% (inactive).
Regarding `CC(=O)SCC(CC(=O)c1ccc(C)cc1)C(=O)O` (stereo not given), the activity change, positive = activation is 8.89% [at 42.5 µM] (inactive).
`O=C(O)Cc1c(Cl)ccc(Cl)c1Cl`: the activity change, positive = activation is 6.33% (inactive).
On to `N=C(N)S(=O)O`, for which the activity change, positive = activation is 2.21% (inactive).
Under `CCCCOCCCC` stands 4.99% (inactive).
`O=C(O)CCC(=O)Nc1ccc(S(=O)(=O)Nc2nccs2)cc1`: the activity change, positive = activation is 8.26% [at 42.5 µM] (inactive).
For `CN1C(CCl)Nc2cc(Cl)c(S(N)(=O)=O)cc2S1(=O)=O` (stereo not given), the activity change, positive = activation was 0.151% [at 42.5 µM] (inactive).
In the case of `COC(=O)C(c1ccccc1Cl)N1CCc2sccc2C1` (stereo not given), the activity change, positive = activation was -2.43% [at 42.5 µM] (inactive).
For `CN(C)c1ccncc1` the value was -2.4% (inactive); for `Cc1ccc(OC(=O)CC(C)C)cc1`, -0.118% (inactive).
For `CC(C)(C)C(=O)CCc1ccc(Cl)cc1` the value was 2.37% (inactive); for `CC(=O)c1c(C)cc(C(C)(C)C)cc1C`, -1.7% (inactive); for `CCC(C)(C)C`, -3.65% (inactive).
Regarding `C=CCn1cc[n+](C)c1`, the activity change, positive = activation is 5.14% (inactive).
For `CCCCCCCC(=O)N(C)C` the value was 2.8% (inactive); for `CCCCC(CC)COC(=O)CC#N` (stereo not given), -0.23% (inactive); for `CC1(C)CC(N)CC(C)(C)N1`, 4.2% (inactive).
For `C=CCCCCCCCCOC(C)=O` the value was 7.36% (inactive); for `Nc1cc(S(=O)(=O)O)ccc1O`, 6.11% (inactive).
`N[C@H]1C(O)O[C@H](CO)[C@@H](O)[C@@H]1O` (stereo not given in full): the activity change, positive = activation is 3.25% [at 42.5 µM] (inactive).
With `CC(C)(Sc1cc(C(C)(C)C)c(O)c(C(C)(C)C)c1)Sc1cc(C(C)(C)C)c(O)c(C(C)(C)C)c1`, the activity change, positive = activation is 3.41% [at 42.5 µM] (inactive).
On to `O=S(=O)(O)c1cc(I)c(O)c2ncccc12`, for which the activity change, positive = activation is 2.69% [at 42.5 µM] (inactive).
For `CO/N=C(\C(=O)O)c1csc(NC(=O)CCl)n1`, the activity change, positive = activation was 4.95% [at 42.5 µM] (inactive).
With `O=C(O)CCCCCCCCCC(=O)O`, the activity change, positive = activation is 3.45% (inactive).
For the compound `N=C(N)N`, the activity change, positive = activation is 0.947% [at 42.5 µM] (inactive).
Under `N=C(N)N1CCc2ccccc2C1` stands 1.78% [at 8.39 µM] (inactive).
